The text below walks through data of PubChem BioAssay (NCI).

Among the test systems are SK-MEL-2 melanoma; EKVX NSCLC; SN12C renal; UO-31 renal; TK-10 renal; ACHN renal; A498 renal; CCRF-CEM leukemia; MOLT-4 leukemia; SR leukemia.
Holding throughout (assay): NCI-60 one-dose screen, 48 h (100 = growth as untreated, 0 = no growth, -100 = all killed)
Common to all, as to conditions: 10 µM unless noted

The panel holds about 83,000 compounds, 20% with a hit somewhere; the sample as a whole holds those more often.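 Assay: single dose, 48 h. Readout: percent growth (0 = no net growth; negative = cell death). Active: <10.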 Values without a mark were called inactive. Calls of active or inactive are those of the source.

Take `CCOC(=O)c1c(C)nc2c(c1N)/C(=C/c1cccs1)C(=O)N2c1ccc(OC)cc1`: the growth in the assay with SK-MEL-2 melanoma is 33%; with EKVX NSCLC, 49.8%; in the assay on SN12C renal, 39.4%; with UO-31 renal, 16.5%; in the assay with TK-10 renal, 35.7%; in the assay with ACHN renal, 31.5%. In addition, the growth in the assay with A498 renal was 35.1%; in the assay on CCRF-CEM leukemia it was 92.2%; with MOLT-4 leukemia it was 80.5%; with SR leukemia it was 55.8%.
`Cc1ccc(C2=N[C@H]3CCC[C@@H]3N(c3ccccc3)C(C(Cl)Cl)=N2)cc1`: the growth in the assay on SK-MEL-2 melanoma is 96.8%; in the assay with EKVX NSCLC it was 98.4%; in the assay with SN12C renal, 107%; with UO-31 renal it was 81.9%; in the assay with TK-10 renal it was 100%; in the assay with ACHN renal, 98%. In addition, the growth with A498 renal is 112%; with CCRF-CEM leukemia, 96.4%; with MOLT-4 leukemia, 94.3%; in the assay with SR leukemia, 95.8%.
With `CC(C)CSc1nc(Nc2ccccc2)c(C#N)c(-c2ccc(F)cc2)n1`, the growth with SK-MEL-2 melanoma was 78.8%; with EKVX NSCLC it was 23.2%; in the assay on SN12C renal, -26% (active); in the assay with UO-31 renal, -3.98% (active); in the assay with TK-10 renal it was -22.9% (active); with ACHN renal, -43.2% (active). Further, the growth with A498 renal was -0.717% (active); in the assay with CCRF-CEM leukemia it was 31.1%; with MOLT-4 leukemia it was 65.5%; with SR leukemia it was -11.1% (active).
For `CS(=O)(=O)O[C@@H]1C(=O)N(c2cc3c4ccccc4ccc3c3ccccc23)[C@H]1c1ccc(F)cn1`, the growth in the assay on SK-MEL-2 melanoma was 14.4%; in the assay with EKVX NSCLC it was 47.1%; in the assay with SN12C renal, 40.6%; with UO-31 renal, 46.9%; in the assay with TK-10 renal, 81.7%; in the assay with ACHN renal, 52%. The growth with A498 renal is 14.6%; in the assay with CCRF-CEM leukemia, 10.4%; in the assay on MOLT-4 leukemia it was 24.3%; in the assay with SR leukemia, 11.4%.
In the case of `COc1cc(-c2cn(-c3ccc(Cl)c(Cl)c3)c(=O)[nH]2)cc(OC)c1OC`, the growth in the assay on SK-MEL-2 melanoma was 97%; with EKVX NSCLC it was 95.3%; with SN12C renal, 87.5%; in the assay with UO-31 renal it was 93.6%; in the assay with TK-10 renal it was 94.7%; in the assay with ACHN renal, 96.5%. Moreover, the growth in the assay on A498 renal was 110%; with CCRF-CEM leukemia, 99.6%; with MOLT-4 leukemia, 85.1%; in the assay on SR leukemia, 31%.
In the case of `O=C(N/N=C/C[C@@H]1[C@@H](/C=C/[C@@H](O)COc2cccc(Cl)c2)[C@H](O)C[C@@H]1O)c1ccncc1`, the growth with SK-MEL-2 melanoma was 102%; in the assay with EKVX NSCLC, 98.4%; in the assay on SN12C renal, 102%; with UO-31 renal, 89.5%; with TK-10 renal it was 73.2%; with ACHN renal it was 101%. In addition, the growth was 97.9% in the assay with A498 renal, 98% with CCRF-CEM leukemia, 83.7% with MOLT-4 leukemia and 92.3% with SR leukemia.
With `COc1ccc(C(C)c2cc(OC)c(OC)c(OC)c2)cc1` (stereo not given), the growth is 33.6% in the assay with SK-MEL-2 melanoma; 35.8% in the assay on EKVX NSCLC; 39.1% with SN12C renal; 47.3% with UO-31 renal; 67.5% in the assay on TK-10 renal; 37% in the assay on ACHN renal. Further, the growth was 15.7% in the assay on A498 renal, 18.5% with CCRF-CEM leukemia, 9.71% (active) in the assay with MOLT-4 leukemia and 13.3% in the assay with SR leukemia.
As for `CC(=O)c1ccc(NC(=O)CSc2nnc(-c3cc(-c4ccc(Cl)cc4)nc4ccccc34)o2)cc1`, the growth in the assay with SK-MEL-2 melanoma is 87.3%; in the assay on EKVX NSCLC, 97.3%; with SN12C renal, 37.9%; with UO-31 renal, 86.6%; with TK-10 renal, 83.7%; in the assay on ACHN renal it was 89.8%. In addition, the growth in the assay with A498 renal was 105%; in the assay on CCRF-CEM leukemia it was 60.8%; in the assay on MOLT-4 leukemia it was 66.6%; in the assay with SR leukemia, 0.55% (active).
With `CCCCC(=O)Nc1c(C(=O)Nc2ccccc2)sc2nc3c(cc12)C(OC(=O)CCCC)CCC3` (stereo not given), the growth was 93.8% with SK-MEL-2 melanoma; 91.9% with EKVX NSCLC; 96.9% in the assay on SN12C renal; 89% in the assay on UO-31 renal; 98.2% in the assay with TK-10 renal; 115% in the assay on ACHN renal. For the same compound, the growth in the assay with A498 renal is 64.7%; in the assay with CCRF-CEM leukemia it was 69.8%; in the assay with MOLT-4 leukemia, 75.9%; in the assay on SR leukemia it was -10.6% (active).
Take `COc1ccc(/C=C(/C(=O)N2CCN(Cc3ccccc3)CC2)c2cc(OC)c(OC)c(OC)c2)cc1O`: the growth in the assay with SK-MEL-2 melanoma is 73.6%; with EKVX NSCLC it was 87.2%; in the assay on SN12C renal, 91.2%; in the assay with UO-31 renal, 62.5%; with TK-10 renal, 88.5%; in the assay with ACHN renal it was 67.2%. Moreover, the growth in the assay on A498 renal is 54.9%; with CCRF-CEM leukemia, 64.9%; in the assay with MOLT-4 leukemia, 72.1%; with SR leukemia it was 28%.
Consider `CC(C)Cc1cc(CNC(=O)C2[C@H]3CN(C(=O)c4ccccc4)C[C@@H]23)nn1-c1ccccc1` (stereo not given in full), for which the growth with SK-MEL-2 melanoma is 83.8%; in the assay on EKVX NSCLC, 92.8%; in the assay with SN12C renal, 99.1%; with UO-31 renal, 74.9%; in the assay with TK-10 renal it was 73.2%; in the assay on ACHN renal it was 92.2%. For the same compound, the growth was 96.6% with A498 renal, 89.7% in the assay with CCRF-CEM leukemia, 80.6% in the assay with MOLT-4 leukemia and 90.4% in the assay with SR leukemia.
Take `CC1(c2ccccc2Cl)NC(=O)NC1=O` (stereo not given): the growth with SK-MEL-2 melanoma is 95.6%; in the assay with EKVX NSCLC, 105%; in the assay with SN12C renal it was 105%; in the assay with UO-31 renal, 94%; with TK-10 renal, 90%; with ACHN renal, 108%. Also, the growth was 94.9% in the assay on A498 renal, 101% in the assay with CCRF-CEM leukemia, 94.5% in the assay on MOLT-4 leukemia and 98.5% in the assay with SR leukemia.
In the case of `Cn1c2ccccc2c2c(OC(=O)c3ccccc3)c3c(nc21)-c1ccccc1C3`, the growth with SK-MEL-2 melanoma was 81.1%; in the assay with EKVX NSCLC, 86%; with SN12C renal it was 98.1%; in the assay on UO-31 renal, 79.9%; in the assay with TK-10 renal, 124%; with ACHN renal, 97.1%. In addition, the growth in the assay with A498 renal is 119%; in the assay with CCRF-CEM leukemia, 98.8%; with MOLT-4 leukemia, 96.3%; in the assay with SR leukemia, 91.7%.
Take `O=C(Nc1nc(-c2ccccc2Cl)cs1)c1cc(-c2ccc(Br)cc2)nc2ccccc12`: the growth in the assay on SK-MEL-2 melanoma is 26.6%; in the assay on EKVX NSCLC, 35.6%; with SN12C renal, 69.9%; with UO-31 renal, 42%; in the assay on TK-10 renal it was 49.4%; in the assay on ACHN renal, 49.7%. Further, the growth in the assay on A498 renal is 22.6%; in the assay with CCRF-CEM leukemia it was 44.9%; in the assay with MOLT-4 leukemia, 37.2%; with SR leukemia it was 53%.
